The results in this text go back to the supplement of paper PMC9948646.

Each structure is given as a SMILES string. A number with no mark means an inactive call.

In the assay the test system is gramicidin D channels in DC22:1PC lipid vesicles (bilayer-modifying potency). In words: initial Tl+ fluorescence quench rate relative to no-drug control (NormRate, gramicidin monomer-dimer shift) (ratio (fold of control)); higher = stronger bilayer-modifying effect (equilibrium shifted toward conducting dimers), active = 1.5 or more. The note with it: 10 µM; lipid concentration 50 µM; temperature: 25 °C. As for the experimental part: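 Stopped-flow fluorescence quench assay: ANTS-loaded DC22:1PC large unilamellar vesicles doped with gramicidin D (1:2000), 50 µM lipid, equilibrated 10 min with 10 µM drug (0.1% DMSO), mixed with Tl+ quench buffer at 25°C. Initial quench rate (Tl+ influx) was fitted with a modified stretched exponential and normalised to the no-drug control rate (NormRate); duplicates from two independent LUV preparations (triplicates for 7 drugs).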
Regarding `O=C(Nc1ccccc1-c1nc2c(C(=O)O)cccc2o1)c1ccccc1`, the “initial Tl+ fluorescence quench rate” value is 1.34.
As for `C[C@@]1(COc2ccc(N3CCC(Oc4ccc(OC(F)(F)F)cc4)CC3)cc2)Cn2cc([N+](=O)[O-])nc2O1`, the “initial Tl+ fluorescence quench rate” value is 1.1.
On to `O=C(Nc1nnc(S)s1)c1cc(Br)ccc1Cl`, for which the “initial Tl+ fluorescence quench rate” value was 1.2.
Regarding `O=C(Nc1ccc(C(F)(F)F)c(C(F)(F)F)c1)c1cc(Cl)ccc1O`, the “initial Tl+ fluorescence quench rate” value was 2.9 (active).
In the case of `CCNC(=O)[C@H](C)Nc1nc(-c2cccnc2)nc2sc(C)c(C)c12` it was 1.08; in that of `O=C(Nc1cccc(-c2ccc(NCCCN3CCCC3)nc2)c1)c1ccccc1`, 1.2.
`C[C@H](C(N)=O)N1CCCC[C@H]1c1ccc(OCc2cccc(F)c2)cc1`: the “initial Tl+ fluorescence quench rate” value was 1.21.
In the case of `C[C@H]1CS(=O)(=O)CCN1/N=C/c1ccc([N+](=O)[O-])o1` it was 1.02; in that of `c1ccc(Oc2ccc(-c3cc(CN4CCOCC4)[nH]n3)cc2)cc1`, 1.7 (active).
The value for `CCOc1ccccc1C(=O)Nc1cccc(-c2nc3ncccn3c2C)c1` was 1.48; that for `CC(C)(C)C(=O)N(CCCCCCN1C[C@H](O)[C@@H](O)[C@H](O)[C@H]1CO)C1CCCCCC1` was 1.15.
The value for `COc1cccc(-n2nnnc2S(C)(=O)=O)c1` was 1.06.
On to `COc1ccc(-c2onc(C(F)(F)F)c2-c2ccc(Cl)cc2)c(O)c1`, for which the “initial Tl+ fluorescence quench rate” value was 1.38.
The value for `CN1CCCN([C@H](c2ccccc2)c2ccc(Cl)cc2)CC1` was 1.43; that for `CCCCc1ccc(C(=O)Nc2nccc3ccccc23)nc1` was 1.33.
As for `Cc1nc(-c2ccccn2)nc(N2CC[C@@H](Cc3ccccc3)C2)c1Cl`, the “initial Tl+ fluorescence quench rate” value was 3.57 (active).
`O=C(c1ccco1)N(CCCn1ccnc1)c1nc2c(Cl)cccc2s1`: the “initial Tl+ fluorescence quench rate” value is 1.24.
In the case of `C[C@H]1c2cccc(O)c2C(=O)C2=C(O)[C@]3(O)C(=O)C(C(N)=O)=C(O)[C@@H](N(C)C)[C@@H]3[C@@H](O)[C@@H]21` it was 1.02; in that of `O=C(NCCc1c[nH]c2ccccc12)c1cc2ccccc2oc1=O`, 1.95 (active); in that of `O=C(NC1=NCCS1)c1sc2cc(F)ccc2c1Cl`, 1.06.
For `Nc1ncc(-c2ccc(C(F)(F)F)nc2)cc1-c1ccc(C(F)(F)F)nc1`, the “initial Tl+ fluorescence quench rate” value is 1.08.
The value for `O=C(C1CCN(c2nnc(-n3cccc3)s2)CC1)N1CCC(Cc2ccccc2)CC1` was 1.24; that for `Cc1cnc(CCNC(=O)c2cc(-c3ccc(Cl)cc3)cs2)[nH]1` was 1.34.
For the molecule `Nc1ncnc2c1c(-c1cnc3ccccc3c1)nn2CC1CCNCC1`, the “initial Tl+ fluorescence quench rate” value is 1.07.
The value for `O=C(NC1CC1)c1ccc(N2CCOc3ccc(Cl)cc32)s1` was 3.52 (active).
The value for `CC(C)(C)n1nc(Cc2ccc(F)c(Cl)c2)c2c(N)ncnc21` was 1.84 (active).
Consider `COc1ccccc1[C@H](C)NCC(=O)Nc1cc(C(F)(F)F)ccc1Cl`, for which the “initial Tl+ fluorescence quench rate” value is 1.17.
In the case of `O=C(Nc1cccc(Cl)c1)c1cnc(N2CCN(c3ccncc3)CC2)c(Cl)c1`, the “initial Tl+ fluorescence quench rate” value was 3.74 (active).
Turning to `CC(C)[C@@H](Oc1cccc2ccccc12)C(=O)O`, the “initial Tl+ fluorescence quench rate” value was 1.1.
For the molecule `Cc1cc(NC(=O)c2ccc(S(=O)(=O)N(Cc3ccccc3)C(C)C)cc2)no1`, the “initial Tl+ fluorescence quench rate” value was 1.14.
The value for `Cn1c(=O)c2c(S(C)(=O)=O)snc2n(C)c1=O` was 1.19; that for `CN1CCC(c2cc(-c3ccncc3)c(-c3ccc(F)cc3)[nH]2)CC1` was 1.03.
As to `FC(F)(F)c1cc(NCCc2ccccc2)nc(-c2ccccn2)n1`, the “initial Tl+ fluorescence quench rate” value is 1.31.
The value for `[H]/N=C(/N)c1ccc(-c2cc(-c3ccccc3)on2)cc1` was 1.08; that for `O=C(NCCN1CCCC1)c1cc(NCCN2CCOCC2)nc2ccc(Cl)cc12` was 1.15; that for `NC[C@@H](c1cccs1)S(=O)(=O)c1ccccc1` was 1.36.
As for `O=C(Nc1ccc2c(c1)B(O)OC2)c1ccccc1C(F)(F)F`, the “initial Tl+ fluorescence quench rate” value was 1.06.
As to `Cc1cccc(NC(=O)c2cc(S(=O)(=O)N(C)c3ccc(F)cc3)ccc2Cl)n1`, the “initial Tl+ fluorescence quench rate” value was 1.5 (active).
`OCc1ccc(-c2cncc(Nc3cccc(Cl)c3)c2)cc1`: the “initial Tl+ fluorescence quench rate” value is 2.64 (active).
For the molecule `C[C@H]1COc2c(N3CCN(C)CC3)c(F)cc3c(=O)c(C(=O)O)cn1c23`, the “initial Tl+ fluorescence quench rate” value was 1.04.
